A short description of assay [1]: qHTS assay to identify small molecule agonists of the peroxisome proliferator-activated receptor delta (PPARd) signaling pathway - cell viability counter screen (AID 743211). Note: nearly all actives have a fitted effect of over 55% in size. The gist of the method: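 Viability of GeneBLAzer PPARd UAS-bla HEK293H cells was assessed after 17 h compound incubation at 37C, using CellTiter-Glo reagent added after the reporter read and luminescence recorded 30 min later.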
For orientation: qHTS replaces the single test concentration by a dilution series.

Assay [2] has as its target Peroxisome proliferator-activated receptor delta (Homo sapiens) (UniProt Q03181). The experiment in a line: qHTS assay to identify small molecule agonists of the peroxisome proliferator-activated receptor delta (PPARd) signaling pathway (AID 743212; calls by dose curve). The gist of the method: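 Beta-lactamase reporter readout: a ratiometric FRET signal from the LiveBLAzer substrate after 2 h at room temperature. Compound exposure at 37 °C in PPARδ-bla HEK293H cells driven by an upstream activator sequence.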

Assay [3] can be described thus: qHTS assay to identify small molecule antagonists of the peroxisome proliferator-activated receptor delta (PPARd) signaling pathway - cell viability counter screen (AID 743213). Note: nearly all actives have a fitted effect of over 50% in size. The gist of the method:
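PPARd-bla HEK293H cells (3000/well) got compound plus 300 nM L165041 agonist for 17 h at 37 C. Viability in the same wells came from CellTiter-Glo luminescence after 30 min at room temperature.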

In assay [4] the target is Peroxisome proliferator-activated receptor delta (Homo sapiens) (UniProt Q03181). Nature of the assay: qHTS assay to identify small molecule antagonists of the peroxisome proliferator-activated receptor delta (PPARd) signaling pathway (AID 743215; active = well fitted inhibition curve with a large enough effect in the signal ratio in the repeat runs, not every such curve was filed as active; the % refers to the signal ratio;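 note: cells stimulated with agonist L165041 at 300 nM final during compound exposure; series mostly up to about 62 µM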). Put shortly:
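HEK293H GeneBLAzer PPARd UAS-bla reporter cells; cpd + L165041 300 nM final, 17 h 37 C; LiveBLAzer B/G FRET substrate 2 h RT; fluorescence intensity read-out. Antagonist mode.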

The target of assay [5] is Bile acid receptor (Homo sapiens) (UniProt Q96RI1). Nature of the assay: qHTS assay to identify small molecule antagonists of the farnesoid-X-receptor (FXR) signaling pathway (AID 743217; active = well fitted inhibition curve with a large enough effect in the signal ratio in the repeat runs, not every such curve was filed as active; the % refers to the signal ratio). The gist of the method: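 Read-out: beta-lactamase FRET fluorescence (LiveBLAzer B/G substrate, 2 h, room temperature) in GeneBLAzer FXR-UAS-bla HEK 293T cells. Compounds were co-dosed with 50 uM chenodeoxycholic acid (final) and incubated 16 h at 37 °C.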

Assay [6] in a line: qHTS assay to identify small molecule agonists of the farnesoid-X-receptor (FXR) signaling pathway - cell viability counter screen (AID 743218). Note: nearly all actives have a fitted effect of over 45% in size. Note: potency is the fitted concentration of half-maximal effect. Put shortly: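 Luminescence from CellTiter-Glo, read after 30 min at RT, reports viability of GeneBLAzer FXR-UAS-bla HEK 293T cells treated 16 h with compounds in the wells used for the beta-lactamase reporter.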
Assay [7] addresses Bile acid receptor (Homo sapiens) (UniProt Q96RI1). The experiment in a line: qHTS assay to identify small molecule agonists of the farnesoid-X-receptor (FXR) signaling pathway (AID 743220; active = well fitted activation curve with a large enough effect in the signal ratio in the repeat runs, not every such curve was filed as active; the % refers to the signal ratio). The gist of the method:
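FXR-UAS-bla HEK 293T cells carrying a UAS-driven beta-lactamase reporter were plated for 5 h at 37C/5% CO2, then exposed to DMSO-dissolved Tox21 10K compounds for 16 h at 37C. A LiveBLAzer B/G FRET substrate was loaded for 2 h at room temperature before fluorescence reading.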

The nature of assay [8]: qHTS assay to identify small molecule antagonists of the farnesoid-X-receptor (FXR) signaling pathway - cell viability counter screen (AID 743221; active = well fitted cell-killing curve with a large enough effect in the repeat runs, not every such curve was filed as active; note: nearly all actives have a fitted effect of over 50% in size; note: potency is the fitted concentration of half-maximal effect). The gist of the method: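 Quantitative HTS of the Tox21 10K library run in parallel with the beta-lactamase reporter read. HEK 293T cells carrying a UAS-driven bla reporter got compound and 50 uM CDCA (final) for 16 h; ATP-based luminescence followed.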

A short description of assay [9]: qHTS assay to identify small molecule agonists of the vitamin D receptor (VDR) signaling pathway - cell viability counter screen (AID 743224). Note: series mostly up to about 63 µM; nearly all actives have a fitted effect of over 50% in size. Put shortly:
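Cytotoxicity counter screen: VDR-bla cells, 16 h compound exposure at 37C, 5% CO2; CellTiter-Glo luminescence, 30 min RT, same wells as bla read.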

Assay [10] is described as follows: qHTS assay to identify small molecule antagonists of the vitamin D receptor (VDR) signaling pathway - cell viability counter screen (AID 743225). Note: nearly all actives have a fitted effect of over 50% in size. The gist of the method: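 Cells (VDR-UAS-bla HEK 293T) are plated, rested 4 h at 37C, dosed with compound and 3 nM final 1-alpha,25-dihydroxy vitamin D3, and incubated 16 h. Viability is taken from CellTiter-Glo luminescence in the reporter wells.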

Assay [11] in a line: qHTS assay to identify small molecule agonists of the NFkB signaling pathway - cell viability counter screen (AID 1159515; calls by dose curve; note: nearly all actives have a fitted effect of over 55% in size; note: potency is the fitted concentration of half-maximal effect). The gist of the method:
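ME-180 NFkB-bla cells, 2,000/well; overnight attach; compound 5 hr, 37 C/5% CO2; LiveBLAzer substrate 1.5 hr RT; then CellTiter-Glo in same wells, 30 min RT, luminescence read.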

A short description of assay [12]: qHTS assay to identify small molecule agonists of the endoplasmic reticulum stress response signaling pathway (AID 1159516; active = well fitted activation curve with a large enough effect in the signal ratio in the repeat runs, not every such curve was filed as active; the % refers to the signal ratio). Put shortly: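 HeLa ESRE-bla reporter line; cpd 5 h, 37 C/5% CO2; LiveBLAzer B/G FRET substrate 2 h RT; ex 405, em 460/530 nm.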
A short description of assay [13]: qHTS assay to identify small molecule antagonists of the retinoid-related orphan receptor gamma (ROR-gamma) signaling pathway - cell viability counter screen (AID 1159520). Note: nearly all actives have a fitted effect of over 50% in size. The gist of the method:
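Cytotoxicity was read from cellular ATP (CellTiter-Glo luminescence) after 16 hr at 37 C with 1 uM doxycycline induction. The inducer was added 2 hr after compound transfer to Tet-on ROR gamma CHO cells.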

Assay [14] deals with Nuclear receptor ROR-gamma (Homo sapiens) (UniProt P51449). The experiment in a line: qHTS assay to identify small molecule antagonists of the retinoid-related orphan receptor gamma (ROR-gamma) signaling pathway (AID 1159521). The gist of the method: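 RORγ antagonism is scored from reduced reporter luminescence in Tet-on CHO cells. Induction used 1 uM final doxycycline hyclate for 16 h at 37 C, following a 2 h compound exposure.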

The nature of assay [15]: qHTS assay to identify small molecule agonists of the AP-1 signaling pathway - cell viability counter screen (AID 1159525; calls by dose curve; note: nearly all actives have a fitted effect of over 55% in size). Put shortly: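 Intracellular ATP by Cell Titer Glo luminescence (30 min, RT) in the same ME-180 AP-1-bla wells after the 5 h compound exposure at 37 °C. Normalised to tetra n-octyl ammonium bromide and DMSO controls.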
The nature of assay [16]: qHTS assay to identify small molecule agonists of the AP-1 signaling pathway (AID 1159526; calls by dose curve).
In assay [17] the target is Retinoic acid receptor RXR-alpha (Homo sapiens) (UniProt P19793). The experiment in a line: qHTS assay to identify small molecule agonists of the RXR signaling pathway (AID 1159527; calls by dose curve; note: nearly all actives have a fitted effect of over 35% in size). The gist of the method:
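qHTS of the Tox21 10K library in GeneBLAzer RXR-alpha HEK 293T cells carrying a beta-lactamase reporter […]; 16 hr treatment, 9-cis retinoic acid as agonist control, FRET read-out.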

The target in assay [18] is Vitamin D3 receptor (Homo sapiens) (UniProt P11473). Nature of the assay: qHTS assay to identify small molecule agonists of the vitamin D receptor (VDR) signaling pathway (AID 743222; calls by dose curve). Put shortly: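 Beta-lactamase reporter readout (LiveBLAzer B/G FRET, 2 h RT) in VDR-bla cells after 16 h compound treatment at 37C, 5% CO2; cells pre-incubated 4 h before pin transfer of DMSO solutions.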

Assay [19] shares this target. The experiment in a line: qHTS assay to identify small molecule antagonists of the vitamin D receptor (VDR) signaling pathway (AID 743223; active = well fitted inhibition curve with a large enough effect in the signal ratio in the repeat runs, not every such curve was filed as active; the % refers to the signal ratio). Put shortly: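 Fluorescence from LiveBLAzer B/G FRET substrate, read after 2 h at room temperature, reflects beta-lactamase reporter activity in VDR-bla cells treated 16 h at 37C with compounds and agonist 1alpha,25-dihydroxyvitamin D3 (3 nM final).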

Assay [20] is described as follows: qHTS assay to identify small molecule agonists of the endoplasmic reticulum stress response signaling pathway - cell viability counter screen (AID 1159517; calls by dose curve). Put shortly:
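ESRE-bla HeLa cells (1,500/well) were plated overnight at 37 C and exposed to compounds for 5 hr. After the 2 hr beta-lactamase substrate read, CellTiter-Glo went into the same wells, and luminescence was read after 30 min at room temperature.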

Our source for the Potency values is PubChem BioAssay (Tox21).

Results filed as inconclusive are left out. A number with no mark means an inactive call. Activity calls are given as the source filed them. Unless noted, calls come from the whole dose curve; as a rule, active = well fitted curve in the direction sought with a large enough effect in the repeat runs; inconclusive = weak or mixed curves; inactive = no such curve, though single readings can be large; an effect the other way counts as inactive or inconclusive.

Vitamin D3 receptor (Homo sapiens), sequence (P11473 whole entry, looked up): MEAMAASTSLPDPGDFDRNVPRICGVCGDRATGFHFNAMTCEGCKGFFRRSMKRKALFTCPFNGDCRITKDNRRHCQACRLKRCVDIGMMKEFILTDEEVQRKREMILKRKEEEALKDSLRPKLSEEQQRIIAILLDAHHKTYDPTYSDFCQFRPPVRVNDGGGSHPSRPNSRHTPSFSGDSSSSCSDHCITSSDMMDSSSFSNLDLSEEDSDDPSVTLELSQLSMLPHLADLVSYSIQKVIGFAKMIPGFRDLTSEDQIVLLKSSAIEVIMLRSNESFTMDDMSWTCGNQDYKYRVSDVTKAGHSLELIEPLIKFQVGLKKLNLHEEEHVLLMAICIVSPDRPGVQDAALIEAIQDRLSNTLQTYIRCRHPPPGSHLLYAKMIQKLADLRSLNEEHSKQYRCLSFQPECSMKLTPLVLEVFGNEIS
Retinoic acid receptor RXR-alpha (Homo sapiens), sequence (P19793 whole entry, looked up): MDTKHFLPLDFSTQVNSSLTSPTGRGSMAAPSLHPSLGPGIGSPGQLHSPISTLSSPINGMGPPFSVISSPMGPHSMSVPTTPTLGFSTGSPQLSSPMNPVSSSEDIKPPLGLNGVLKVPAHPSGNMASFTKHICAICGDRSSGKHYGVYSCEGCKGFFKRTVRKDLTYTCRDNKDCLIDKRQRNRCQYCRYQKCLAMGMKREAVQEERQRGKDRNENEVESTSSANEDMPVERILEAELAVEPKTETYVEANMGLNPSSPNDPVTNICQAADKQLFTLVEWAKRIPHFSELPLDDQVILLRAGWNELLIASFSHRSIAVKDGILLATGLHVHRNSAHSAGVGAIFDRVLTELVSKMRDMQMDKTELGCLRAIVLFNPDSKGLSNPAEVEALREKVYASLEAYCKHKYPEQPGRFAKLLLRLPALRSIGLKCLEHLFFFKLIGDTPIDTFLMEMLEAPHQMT
Peroxisome proliferator-activated receptor delta (Homo sapiens), sequence (Q03181 whole entry, looked up): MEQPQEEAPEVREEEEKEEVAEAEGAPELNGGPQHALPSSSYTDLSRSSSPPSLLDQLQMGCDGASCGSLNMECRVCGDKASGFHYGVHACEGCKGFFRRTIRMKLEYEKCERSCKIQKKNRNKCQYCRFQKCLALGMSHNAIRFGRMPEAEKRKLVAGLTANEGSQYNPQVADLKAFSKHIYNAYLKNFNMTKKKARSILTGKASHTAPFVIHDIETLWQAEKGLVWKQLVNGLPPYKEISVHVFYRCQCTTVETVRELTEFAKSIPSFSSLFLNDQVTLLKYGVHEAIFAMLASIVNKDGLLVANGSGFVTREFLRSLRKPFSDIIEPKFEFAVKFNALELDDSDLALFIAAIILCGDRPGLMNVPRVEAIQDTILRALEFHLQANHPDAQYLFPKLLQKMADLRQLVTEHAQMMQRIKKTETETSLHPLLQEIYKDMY
Bile acid receptor (Homo sapiens), sequence (Q96RI1 whole entry, looked up): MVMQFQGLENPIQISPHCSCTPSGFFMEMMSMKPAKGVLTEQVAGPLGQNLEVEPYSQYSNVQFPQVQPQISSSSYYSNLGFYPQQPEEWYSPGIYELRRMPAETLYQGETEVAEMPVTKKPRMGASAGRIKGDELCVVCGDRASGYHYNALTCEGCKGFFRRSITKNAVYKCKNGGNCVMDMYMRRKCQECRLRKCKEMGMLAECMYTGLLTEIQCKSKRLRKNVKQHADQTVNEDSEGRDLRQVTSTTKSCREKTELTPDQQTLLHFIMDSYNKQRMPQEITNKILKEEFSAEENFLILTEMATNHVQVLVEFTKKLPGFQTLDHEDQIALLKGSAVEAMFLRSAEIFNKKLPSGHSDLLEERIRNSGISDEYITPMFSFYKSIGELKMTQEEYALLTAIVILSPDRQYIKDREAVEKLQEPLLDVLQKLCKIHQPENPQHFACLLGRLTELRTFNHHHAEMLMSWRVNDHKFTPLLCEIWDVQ

Consider `c1cnccn1`, for which the Potency result in assay [1], in [2], in assay [3], in [4], in assay [5] and in assay [6] was “inactive” throughout. In addition, the Potency result in [7], in [8], in assay [9], in assay [10], in assay [11] and in [12] was “inactive” each time. Moreover, the Potency entry in assay [13], in [14], in [15], in assay [16] and in [17] was “inactive” throughout.
`Cc1ccc(C)cc1`: the Potency result in [1], in assay [2], in assay [5], in assay [6], in [7] and in assay [9] was “inactive” in each case. Moreover, the Potency result in [10], in assay [11], in assay [12], in assay [13], in assay [14] and in assay [15] was “inactive” throughout. Also, the Potency entry in [16] and in assay [17] was “inactive” throughout.
In the case of `C=Cc1cccc(C)c1`, the Potency result in assay [2], in [3], in [4], in assay [6], in assay [8] and in [18] was “inactive” in each case. The Potency entry in [19], in assay [9], in assay [10], in assay [11], in assay [12] and in assay [13] was “inactive” throughout. For the same molecule, the Potency entry in assay [14], in assay [15], in [16] and in assay [17] was “inactive” each time.
On to `CCCCCCOC(=O)C(C)CC` (stereo unspecified), for which the Potency entry in assay [1], in assay [2], in assay [3], in assay [4], in [5] and in assay [6] was “inactive” each time. The Potency entry in [7], in [8], in [9], in assay [10], in [11] and in assay [12] was “inactive” in each case. In addition, the Potency result in assay [13], in assay [14], in assay [15], in assay [16] and in assay [17] was “inactive” each time.
For `Clc1sc(Cl)c(Cl)c1Cl`, the Potency result in [2], in assay [3], in [4], in [6], in assay [19] and in [9] was “inactive” throughout. The Potency entry in [10], in [11], in assay [12], in [13], in [14] and in [15] was “inactive” each time. For the same molecule, the Potency entry in assay [16] and in [17] was “inactive” each time.
Regarding `CCO[C@@H]1O[C@H](C(COCc2ccccc2)OCc2ccccc2)[C@H](OCc2ccccc2)[C@H]1O` (stereo partly specified), the figures for the Potency in [6], in assay [8] and in assay [11] were 21.1 µM (active), 13.3 µM (active) and 21.3 µM (active), respectively. The Potency result in assay [7], in [9], in [10], in [12] and in assay [20] was “inactive” in each case.
For the molecule `O=C1CCc2cc(OCCCCc3nnnn3C3CCCCC3)ccc2N1`, the Potency entry in [3], in assay [4], in assay [5], in assay [6], in [7] and in assay [8] was “inactive” in each case. Besides, the Potency result in assay [19], in [9], in [10], in assay [11], in assay [12] and in [13] was “inactive” in each case. Moreover, the Potency result in assay [14], in assay [15] and in assay [16] was “inactive” each time.
Regarding `c1ccsc1`, the Potency result in assay [1], in assay [2], in assay [4], in [6], in [8] and in assay [18] was “inactive” each time. In addition, the Potency result in [19], in assay [9], in assay [10], in assay [11], in assay [12] and in assay [13] was “inactive” in each case. In addition, the Potency result in assay [14], in [15] and in assay [16] was “inactive” throughout.
With `Cc1c(C)c([N+](=O)[O-])c(C(C)(C)C)c([N+](=O)[O-])c1C`, the Potency result in [2], in [3], in [4], in [6], in [11] and in [12] was “inactive” in each case. Also, the Potency entry in assay [13], in assay [14], in assay [15] and in [16] was “inactive” in each case.
